Experimental data taken from PubChem BioAssay (Tox21).
A number with no mark means an inactive call. The source made the active and inactive calls. Calls come from the whole dose curve; as a rule, active = well fitted curve in the direction sought with a large enough effect in the repeat runs; inconclusive = weak or mixed curves; inactive = flat fitted curve, though single readings scatter.

Test: qHTS assay to test for compound auto fluorescence at 535 nm (green) in HEK293 cells (AID 720680)
Details: green autofluorescence 485/535 nm; series mostly up to 91.3 µM; fluorescence, % of fluorescein: at the top concentration
From the text: U.S. Tox21 Program National Center for Advancing Translational Sciences [NCATS] NIH Chemical Genomics Center [NCGC] U.S. Environmental Protection Agency [EPA] National Institutes of Environmental Health Sciences [NIEHS] National Toxicology Program [NTP] U.S. Food and Drug Administration [FDA] Tox21 Assay Overview: Compound auto fluorescence often interferes with screening of the compound library against various biological targets and signaling pathways. Some of these compounds may have fluorophoric properties. Such properties may interfere with the assay outputs resulting in false positives and/or negatives. To decrease such complications and ensure the compound activities are relevant in terms of biological response, the Tox21 10K compound library was screened for auto fluorescence. From the fluorophores used as reporter signals in our screening assays, the auto fluorescence equivalencies of compounds against three fluorophores have been evaluated: Triamterene, Fluorescein and Rose Bengal sodium for blue, green and red fluorescence, respectively. The fluorescence intensities were measured using Excitation/Emission wavelengths at 405/460nm, 485/535nm and 540/590nm for blue, green and red labels, respectively. This assay includes the green fluorescence data.
Tox21 Assay Protocol Summary: 2,000 HEK293 cells in 5 uL of culture medium containing 10% dialyzed FBS per well were dispensed into black wall/clear bottom 1536-well plates using a Multidrop Combi Dispenser (Thermo Scientific). The assay plates were incubated for 4-5 hr at 37C to allow cell attachment to the well bottom, followed by the transfer of 23 nL compound or DMSO vehicle by a pintool work station (Kalypsys, San Diego, CA). After the assay plates were incubated overnight at 37C and 5% CO2, fluorescence intensities in the assay plates were measured by an Envision (PerkinElmer, Shelton, CT) plate reader using three labels for measuring blue, green and red fluorescence at […] 460, 535 and 590nm respectively.
% is set by controls: 0 for no effect and ±100 for the full control effect.

Row | Compound | fluorescence, % of fluorescein | outcome
1 | CC(Cc1ccc(OCC(=O)O)cc1)NCC(O)c1csc(C(F)(F)F)n1 (stereo not given) | -0.0973% | –
2 | CC(=O)[O-].CC(=O)[O-].[Co+2] | -0.264% | –
3 | CCC(OC(C)=O)C(CC(C)NC)(c1ccccc1)c1ccccc1 (stereo not given) | -0.0079% [at 95.7 µM] | –
4 | Cc1c([N+](=O)[O-])c(C)c([N+](=O)[O-])c(C(C)(C)C)c1[N+](=O)[O-] | 0.067% | –
5 | CNC(C)(C)Cc1ccccc1 | 0.0122% [at 18.6 µM] | –
6 | N#Cc1ccc(N(CC(N)=O)CC(F)(F)F)cc1C(F)(F)F | -0.0332% | –
7 | OCC(Br)CBr (stereo not given) | 0.0529% [at 95.7 µM] | –
8 | CC(=O)C(Cl)C(=O)N(C)C (stereo not given) | -0.016% | –
9 | CCCN | -0.118% | –
10 | Oc1ccc(Cl)c(Cl)c1 | 0.002% | –
11 | Nc1c(Cl)c(Cl)c(Cl)c(Cl)c1Cl | 0.204% | –
12 | C1=CCC=C1 | 0.0105% | –
13 | CN1CCc2cc(Cl)c(O)cc2[C@H]2c3ccccc3CC[C@@H]21 | 0.0295% [at 46 µM] | –
14 | Fc1ccc(C(OCCN2CCN(CCCc3ccccc3)CC2)c2ccc(F)cc2)cc1 | -0.0046% [at 46 µM] | –
15 | c1cc[n+]2c(c1)-c1cccc[n+]1CC2 | 0.122% [at 46 µM] | –
16 | CN | -0.0806% [at 95.7 µM] | –
17 | CNC(=O)Oc1cc(C)cc(C(C)C)c1 | 0.0421% | –
18 | CCn1cc[n+](C)c1 (tested in a mixture with another compound) | -0.0371% | –
19 | CCC(C)Nc1c([N+](=O)[O-])cc(C(C)(C)C)cc1[N+](=O)[O-] (stereo not given) | 0.14% | –
20 | CCN(CC)CCN1C(=O)CN=C(c2ccccc2F)c2cc(Cl)ccc21 | -0.0187% [at 46 µM] | –

Row | Compound | fluorescence, % of fluorescein | outcome
21 | CC(=O)[O-].CC(=O)[O-].CC(=O)[O-].[Cr+3] | 0.0028% | –
22 | C=CCBr | -0.0706% [at 95.7 µM] | –
23 | COc1ccc2[nH]cc(CCN(C(C)C)C(C)C)c2c1 | -0.0274% [at 95.7 µM] | –
24 | COC(=O)c1cc(Oc2ccc(Cl)cc2Cl)ccc1[N+](=O)[O-] | -0.0171% | –
25 | S=C=Nc1ccccc1 | 0.0431% [at 95.7 µM] | –
26 | Cc1cnc2c(C(=O)O)c(Cl)ccc2c1 | -0.0388% | –
27 | CC(Cc1ccc2c(c1)OCO2)NO (stereo not given) | -0.0294% [at 95.7 µM] | –
28 | Clc1ccc(C(Cl)(Cl)Cl)cc1Cl | -0.0771% | –
29 | Clc1ccc(C2(Cn3cncn3)OCCO2)c(Cl)c1 | – | inactive
30 | CO/N=C(\C(=O)OC)c1ccccc1CO/N=C(\C)c1cccc(C(F)(F)F)c1 | 0.157% | –
31 | CC(C)C(Br)C(=O)NC(N)=O (stereo not given) | -0.0197% [at 46 µM] | –
32 | CC(C)(C)c1ccc(OP(=O)(Oc2ccccc2)Oc2ccccc2)cc1 | -0.0064% | –
33 | CCC(C)c1cccc(C(C)CC)c1O (stereo not given) | 0.0669% | –
34 | [O]=[Cr](=[O])([OH])[O][Cr](=[O])(=[O])[OH] | – | inactive
35 | CN(C)c1ccc(N)cc1 | 0.0753% | –
36 | COC(=O)C(C)N(C(=O)c1ccco1)c1c(C)cccc1C (stereo not given) | 0.0327% | –
37 | O=C(Cl)c1ccccc1F | 0.0166% | –
38 | COP(=S)(OC)Oc1nc(Cl)c(Cl)cc1Cl | 0.0024% | –
39 | CCNS(=O)(=O)C(F)(F)C(F)(F)C(F)(F)C(F)(F)C(F)(F)C(F)(F)C(F)(F)C(F)(F)F | -0.0033% | –
40 | Cc1ccccc1OP(=O)(Oc1ccccc1C)Oc1ccccc1C | -0.0773% | –
